High-throughput results deposited in PubChem by National Center for Advancing Translational Sciences (NCATS).
ELG1 DNA repair: ELG1-dependent DNA repair inhibition. 330,000 compounds, 2.3% hits. HEK293T ELG1-luciferase reporter, luminescence, 16 h; DNA damage induced by 5-fluorouridine. Potency, µM (series often up to 46.1 µM), for the others: at the highest dose activity change, negative = inhibition, most hits filed as inhibitors. AID 504467; further: potency means the concentration at half of the fitted maximal effect; nearly all actives have a fitted effect of over 55% in size
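Cells (2,000 per well) received 5-fluorouridine plus test compound or DMSO and were incubated 16 hr at 37 °C, 5% CO2. Luciferase activity was read by luminescence 30 min after ONE-Glo addition; signal suppression marked inhibition of damage-induced ELG1 function.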
TDP1 cell noCPT: qHTS for Inhibitors of human tyrosyl-DNA phosphodiesterase 1 (TDP1): qHTS in cells in absence of CPT | Potency, µM (titrated, usually from 46.2 µM), without a hit: at the top dose activity change, negative = growth inhibition, hits mostly inhibitors | DT40 Tdp1-/- hTDP1 cells, no CPT, ATP luminescence, 48 h | AID 686978, 2013 | 420,000 compounds, 15% hits; further: potency means the concentration at half of the fitted maximal effect; nearly all actives have a fitted effect of over 55% in size
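No-CPT arm: Tdp1-/-;hTDP1 DT40 cells (400/well) plus compounds, incubated ≥48 hr at 37 °C. Readout CellTiter-Glo luminescence.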
VP16 counter: counter-screen for ROR gamma inhibitors: Gal4-VP16 reporter; Drosophila S2 Gal4-VP16 UAS-luciferase, luminescence, 20 h; Potency, µM (top dose mostly 53.6 µM), inactives show at the top dose activity, negative = inhibition, usual class: inhibitors; 310,000 compounds, 3.5% hits; AID 2546;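 further: Gal4-VP16 expression switched on by copper sulfate through the metallothionein promoter; potency means the concentration at half of the fitted maximal effect; nearly all actives have a fitted effect of over 50% in size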
TDP1 cell CPT: DT40-hTDP1 cell growth loss with CPT | chicken DT40 Tdp1-/-;hTDP1 cells + 20 nM CPT, ATP luminescence, 48 h | Potency, µM (highest dose often 46.2 µM), inactives show at the top dose activity change, negative = growth inhibition, most hits filed as inhibitors | 420,000 compounds, 12% hits | AID 686979; further: potency means the concentration at half of the fitted maximal effect; nearly all actives have a fitted effect of over 55% in size
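Chicken DT40 Tdp1-/- cells stably complemented with human TDP1 were seeded at 400 cells/well in medium containing 20 nM camptothecin, exposed to pin-transferred compounds, and grown at 37 °C for at least 48 hr. Viability was read as ATP luminescence.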
IL-1B inflam inh: blocks inflammasome-driven IL-1 beta release | activity change, % at 57.5 µM | THP-1 LPS/ATP IL-1B secretion, AlphaLISA, 16 h; active compounds read low | 360,000 compounds, 4.7% hits; in the data active means activity change below about -50%; inconclusive means mostly about -30% to -49%
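Secreted IL-1B measured by AlphaLISA bead assay after 16 h compound exposure of THP-1 cells; compounds (final up to 57.5 uM) added 1 h before LPS (250 ng/mL) and ATP (1.25 mM) stimulation; lower signal means less secretion.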
RORgamma inh: blocks mouse ROR gamma transcriptional activity | Drosophila S2 Gal4-RORgamma UAS-luciferase reporter, 20 h | Potency, µM (doses to about 53.6 µM), for the others: at the top dose activity change, negative = inhibition, most hits filed as inhibitors | 310,000 compounds, 5.4% hits | P51450; further: potency means the concentration at half of the fitted maximal effect; nearly all actives have a fitted effect of over 60% in size
Target sequence (P51450 whole entry, looked up, the tested form may be a part): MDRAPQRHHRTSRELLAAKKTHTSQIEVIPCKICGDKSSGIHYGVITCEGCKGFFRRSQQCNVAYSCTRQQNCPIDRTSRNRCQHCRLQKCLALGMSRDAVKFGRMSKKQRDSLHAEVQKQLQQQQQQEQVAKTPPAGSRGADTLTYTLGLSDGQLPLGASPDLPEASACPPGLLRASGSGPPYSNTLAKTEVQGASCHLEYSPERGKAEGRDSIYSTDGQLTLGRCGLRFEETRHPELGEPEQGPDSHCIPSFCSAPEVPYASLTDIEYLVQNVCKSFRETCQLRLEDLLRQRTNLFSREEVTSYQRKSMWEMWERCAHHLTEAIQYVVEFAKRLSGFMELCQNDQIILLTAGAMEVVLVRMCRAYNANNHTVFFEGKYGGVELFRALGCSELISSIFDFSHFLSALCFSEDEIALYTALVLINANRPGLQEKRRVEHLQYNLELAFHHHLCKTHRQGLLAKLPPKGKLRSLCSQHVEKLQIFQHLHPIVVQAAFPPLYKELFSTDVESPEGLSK
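In this cell-based reporter format, copper sulfate (700 uM final) drives Gal4–ROR gamma fusion expression from a metallothionein promoter in Drosophila Schneider cells; compounds preincubated 1 hr, reporter read after 20 hr at ambient temperature.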
Numbers without * were called inactive; i = inactive; ? = inconclusive; / = no result shown; [ ] = dose if it differs, or a comment. Shown are actives, neighbours in structure and some others; about 21% of the full set was active somewhere. Unless noted, the call rests on the fitted dose curve; in most records, active means well fitted curve in the direction sought with a large enough effect; inconclusive means small, poorly fitted or top-dose-only effect, or another doubt; inactive means no such curve, though single readings can be large; an effect the other way counts as inactive or inconclusive. On the % scale 0 is the no-effect control and ±100 the full control effect.

SMILES	ELG1 DNA repair	TDP1 cell noCPT	VP16 counter	TDP1 cell CPT	IL-1B inflam inh	RORgamma inh
CCOc1ccc(CCNC(=O)c2nnc(Cc3cc(OC)c(OC)c(OC)c3)o2)cc1OCC	/	?	/	21µM*	/	/
COc1ccc(N(CC(=O)Nc2ccc(C)cn2)S(=O)(=O)c2c(C)nn(C)c2C)cc1	-8%	-26%	14%	?	21	34%
O=C(Nc1ccc(Cl)cn1)c1ccc([N+](=O)[O-])o1	-24%	15µM*	?	2.3µM*	-226*	?
COc1cccc(NC(=O)CCC2CCN(C(=O)C3CC=CCC3)CC2)c1 (stereo not drawn)	-8%	?	-10%	?	9	0%
NNC(=O)c1n[nH]c2c1CC(C1CCCCC1)CC2 (stereo not drawn)	-9%	5.8µM*	/	5.2µM*	-11	/
COc1ccc(CC(=O)NCc2nn(-c3ccccc3)nc2C)cc1OC	0%	?	-2%	-17%	31	-6%
Cc1cnc(CNc2ncncc2-c2ccccc2CN(C)C)cn1	/	?	2%	-28%	/	?
CC(NC(=O)c1ccco1)c1nnc2n1CCN(Cc1ccc(N(C)C)cc1)CC2 (stereo not drawn)	/	-14%	/	-3%	/	/
O=C(Cn1ccn(-c2ccc(F)c(F)c2)c(=O)c1=O)NCc1ccccc1	/	1%	/	1%	/	/
Fc1ccc(NC(=S)Nc2cccc3ccccc23)cc1F	-7%	16µM*	?	?	2	11µM*
COC(=O)[C@]1(CC(C)C)N[C@H](c2ccc(-c3ccc(F)cc3)cc2)[C@@H]2C(=O)N(C)C(=O)[C@@H]21	-17%	?	/	18µM*	-23	/
COCCN(Cc1ccc(C)cc1)C(=O)[C@H]1O[C@@H](n2ccc(=O)[nH]c2=O)[C@H](O)[C@@H]1O	/	-5%	/	-27%	20	/
CCOC(=O)C1CCCN(C(=O)c2ccc3c(=O)n(Cc4ccccc4OC)c(=S)[nH]c3c2)C1 (stereo not drawn)	-10%	18µM*	?	?	24	?
CCCS(=O)(=O)NC(=O)C1(C)CCCN(C(=O)C2(c3ccc(Cl)cc3)CCCC2)C1 (stereo not drawn)	/	0%	/	1%	32	/
CN(C)c1cc[n+](CC(=O)N2c3ccccc3Sc3ccccc32)cc1	?	2.9µM*	-10%	2.1µM*	?	21%
O=C(CSc1nc(=O)n2ccccc2n1)Nc1ccc2c(c1)OCO2	18%	-27%	/	-10%	-10	/
Nc1ncnc2c1ccn2[C@H]1CN(Cc2ccc3c(c2)OCO3)C[C@@H](COC(=O)c2ccccc2)O1	/	?	/	?	40	/
Cc1ccc2c(c1)N(C(=O)CCC(=O)NCCN1CCOCC1)CCO2	5%	-6%	3%	1%	-9	-24%
CCN(C(=S)Nc1ccccc1F)C1CCCCC1	1%	23µM*	3%	?	-8	13µM*
COc1ccc(C(=O)ON=C2C=C(C)C(=O)C(C)=C2)cc1	5%	23µM*	-28%	13µM*	?	32%
Cc1cccc(C(=O)O)c1NC(=O)Cc1cccc2ccccc12	-2%	?	/	?	66	/
NS(=O)(=O)c1ccc(CCNC(=O)c2ccc(NS(=O)(=O)c3ccc4[nH]c(=O)[nH]c4c3)cc2)cc1	18%	5%	/	0%	-15	/
N=c1c2c(ncn1CCCO)Oc1cc(O)ccc1C2c1ccccc1 (stereo not drawn)	-8%	-1%	4%	-13%	7	-21%
COc1ccc(C(=O)COC(=O)c2cnc(C)cn2)c(OC)c1	?	5%	/	8%	13	/
COc1ccc(C2C(=O)N(C3CCCCCC3)CC(=O)N2CCC2=CCCCC2)cc1 (stereo not drawn)	/	15µM*	/	23µM*	/	/
SMILES	ELG1 DNA repair	TDP1 cell noCPT	VP16 counter	TDP1 cell CPT	IL-1B inflam inh	RORgamma inh
Cc1nnc(NC(=O)c2cc(S(=O)(=O)N3CCCCC3)ccc2Cl)s1	-8%	-13%	2%	-9%	i	-20%
CN1C(C(=O)NCc2ccco2)=CC(c2ccc(F)cc2)=NS1(=O)=O	-3%	6%	3%	5%	-7	-6%
O=C(O)COc1ccc(Cl)cc1C1CCCCC1	/	-20%	/	9%	-17	/
COc1cc(CNC(=O)Nc2nc(C(N)c3ccccc3)cs2)cc(OC)c1OC (stereo not drawn)	/	-20%	/	4%	-21	/
CC1CN(C(=O)CCC(=O)NCc2cccs2)c2cc(Cl)ccc2O1 (stereo not drawn)	/	-13%	/	?	/	/
Cc1[nH][nH]c(=O)c1C(c1c(C)[nH][nH]c1=O)c1cn(Cc2ccccc2Cl)c2ccccc12	9%	5.2µM*	-11%	5.8µM*	0	?
CCCOC1CCCN(C(=O)c2cc(COc3c(F)cccc3F)on2)C1 (stereo not drawn)	?	?	28%	?	7	25%
Cc1ccccc1N(CC(=O)Nc1ccccc1C(=O)NCc1ccco1)S(=O)(=O)c1ccccc1	?	16µM*	-1%	?	-3	?
Cc1ccc2nc(NC(=O)CSc3nccn3Cc3ccc(F)cc3)sc2c1	/	18µM*	/	16µM*	/	/
O=C(OCC(=O)N1CCC(Cc2ccccc2)CC1)c1ccccc1O	0%	29µM*	/	?	-8	/
Cc1onc(-c2ccccc2Cl)c1C(=O)NCc1nc(-c2ccc(C(F)(F)F)cc2)no1	15µM*	15µM*	?	?	-76*	11%
